Measured values reported in the supplement of paper PMC12067093, “Discovery and optimisation of a covalent ligand for TRIM25 and its application to targeted protein ubiquitination” (Chemical Science, 2025).
Of roughly 21,000 targets only a part is listed; those with the largest changes were picked by preference.

Compound: CC1Cc2ccccc2N1C(=O)C1CCCN(C1)C(=O)CCl (mixture of isomers) [TRIM25 ligand 11 (diastereomer mixture)]
Test: probe-labelled cysteine peptide fold change vs DMSO (competition) (log2 fold change); higher = less target engagement (more negative = stronger competition)
Details: THP-1, incubation time: 4 h
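Note: competitive chemoproteomic profiling in live THP-1 cells with an iodoacetamide desthiobiotin (IA-DTB) probe, comparing probe-labelled peptide intensities in compound-treated cells against DMSO-treated controls.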

Chain of UniProt Q14653 (Q14653 whole entry): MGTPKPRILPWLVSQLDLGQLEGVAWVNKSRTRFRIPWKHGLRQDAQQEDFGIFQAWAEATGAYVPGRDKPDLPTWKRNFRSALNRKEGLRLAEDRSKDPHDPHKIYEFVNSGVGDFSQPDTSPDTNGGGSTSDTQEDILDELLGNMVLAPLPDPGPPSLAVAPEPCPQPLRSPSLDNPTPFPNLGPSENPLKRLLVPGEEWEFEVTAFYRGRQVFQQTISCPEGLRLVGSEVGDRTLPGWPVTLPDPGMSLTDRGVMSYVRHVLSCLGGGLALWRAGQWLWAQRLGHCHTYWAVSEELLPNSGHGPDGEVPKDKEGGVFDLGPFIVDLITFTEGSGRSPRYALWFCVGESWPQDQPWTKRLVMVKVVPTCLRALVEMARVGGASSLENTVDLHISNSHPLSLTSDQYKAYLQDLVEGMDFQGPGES
Chain of UniProt Q53HC5 (Q53HC5 whole entry, looked up): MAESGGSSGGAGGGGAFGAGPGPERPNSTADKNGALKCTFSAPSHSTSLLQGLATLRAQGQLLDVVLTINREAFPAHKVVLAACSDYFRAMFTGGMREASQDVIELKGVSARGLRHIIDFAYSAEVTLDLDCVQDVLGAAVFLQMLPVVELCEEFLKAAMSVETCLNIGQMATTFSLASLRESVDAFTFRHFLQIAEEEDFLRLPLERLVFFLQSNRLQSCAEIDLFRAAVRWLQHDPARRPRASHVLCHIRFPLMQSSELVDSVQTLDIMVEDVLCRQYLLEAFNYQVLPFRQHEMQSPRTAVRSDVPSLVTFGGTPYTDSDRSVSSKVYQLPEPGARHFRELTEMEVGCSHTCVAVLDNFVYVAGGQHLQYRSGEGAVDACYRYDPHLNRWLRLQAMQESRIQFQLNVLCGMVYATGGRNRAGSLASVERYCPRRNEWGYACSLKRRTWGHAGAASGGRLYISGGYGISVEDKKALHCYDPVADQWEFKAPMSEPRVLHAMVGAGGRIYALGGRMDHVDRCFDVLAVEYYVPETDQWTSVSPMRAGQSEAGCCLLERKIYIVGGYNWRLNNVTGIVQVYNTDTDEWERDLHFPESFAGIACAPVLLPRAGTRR
Chain of UniProt P52294 (P52294 whole entry, looked up): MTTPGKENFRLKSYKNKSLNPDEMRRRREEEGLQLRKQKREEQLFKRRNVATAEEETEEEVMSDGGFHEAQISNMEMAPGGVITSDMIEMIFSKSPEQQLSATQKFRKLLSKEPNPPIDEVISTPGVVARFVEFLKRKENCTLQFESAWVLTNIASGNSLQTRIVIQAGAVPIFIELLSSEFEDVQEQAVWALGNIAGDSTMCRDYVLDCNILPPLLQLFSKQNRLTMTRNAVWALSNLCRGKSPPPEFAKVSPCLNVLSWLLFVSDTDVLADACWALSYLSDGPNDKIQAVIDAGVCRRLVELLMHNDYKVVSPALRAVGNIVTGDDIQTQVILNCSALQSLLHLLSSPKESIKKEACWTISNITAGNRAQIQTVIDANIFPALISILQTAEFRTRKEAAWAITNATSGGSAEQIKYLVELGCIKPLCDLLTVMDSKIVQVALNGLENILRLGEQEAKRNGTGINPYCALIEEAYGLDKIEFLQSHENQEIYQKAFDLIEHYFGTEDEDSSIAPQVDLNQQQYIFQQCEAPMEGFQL
Chain of UniProt Q14807 (Q14807 whole entry, looked up): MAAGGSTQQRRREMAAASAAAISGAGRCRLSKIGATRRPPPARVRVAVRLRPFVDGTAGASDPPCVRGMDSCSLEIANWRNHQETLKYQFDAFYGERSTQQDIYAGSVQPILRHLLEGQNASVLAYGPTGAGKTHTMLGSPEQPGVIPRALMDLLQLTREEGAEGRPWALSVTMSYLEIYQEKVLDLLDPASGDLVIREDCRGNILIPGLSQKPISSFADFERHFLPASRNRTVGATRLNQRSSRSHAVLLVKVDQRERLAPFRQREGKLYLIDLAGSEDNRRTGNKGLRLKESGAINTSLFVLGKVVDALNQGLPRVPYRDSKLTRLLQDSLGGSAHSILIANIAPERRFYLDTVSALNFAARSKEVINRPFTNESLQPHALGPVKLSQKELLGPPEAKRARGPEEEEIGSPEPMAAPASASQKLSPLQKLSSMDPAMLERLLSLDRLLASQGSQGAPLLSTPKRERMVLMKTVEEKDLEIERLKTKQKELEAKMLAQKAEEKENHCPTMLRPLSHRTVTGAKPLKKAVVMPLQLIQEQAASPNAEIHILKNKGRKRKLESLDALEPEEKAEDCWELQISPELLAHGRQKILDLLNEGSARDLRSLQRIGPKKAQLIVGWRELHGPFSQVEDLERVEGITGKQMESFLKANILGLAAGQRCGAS
Chain of UniProt Q9Y496 (Q9Y496 whole entry): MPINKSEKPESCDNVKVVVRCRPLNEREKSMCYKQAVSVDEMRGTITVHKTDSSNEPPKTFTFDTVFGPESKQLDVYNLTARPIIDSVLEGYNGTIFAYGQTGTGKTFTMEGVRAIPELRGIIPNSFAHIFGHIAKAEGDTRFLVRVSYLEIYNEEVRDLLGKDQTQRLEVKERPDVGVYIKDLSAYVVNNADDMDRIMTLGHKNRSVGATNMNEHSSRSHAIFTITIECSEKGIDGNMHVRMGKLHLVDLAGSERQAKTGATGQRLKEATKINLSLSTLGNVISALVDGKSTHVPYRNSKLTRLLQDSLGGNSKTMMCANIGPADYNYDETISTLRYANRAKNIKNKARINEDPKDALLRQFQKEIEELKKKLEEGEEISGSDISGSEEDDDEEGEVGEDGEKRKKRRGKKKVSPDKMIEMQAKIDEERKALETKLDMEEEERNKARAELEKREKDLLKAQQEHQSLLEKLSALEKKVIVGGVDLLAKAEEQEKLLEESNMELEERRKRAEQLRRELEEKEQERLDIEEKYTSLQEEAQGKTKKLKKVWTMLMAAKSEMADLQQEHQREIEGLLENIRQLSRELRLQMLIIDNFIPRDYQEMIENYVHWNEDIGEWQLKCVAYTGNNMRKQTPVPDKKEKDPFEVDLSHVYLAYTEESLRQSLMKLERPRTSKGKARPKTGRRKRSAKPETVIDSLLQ
Chain of UniProt Q9NS86 (Q9NS86 whole entry, looked up): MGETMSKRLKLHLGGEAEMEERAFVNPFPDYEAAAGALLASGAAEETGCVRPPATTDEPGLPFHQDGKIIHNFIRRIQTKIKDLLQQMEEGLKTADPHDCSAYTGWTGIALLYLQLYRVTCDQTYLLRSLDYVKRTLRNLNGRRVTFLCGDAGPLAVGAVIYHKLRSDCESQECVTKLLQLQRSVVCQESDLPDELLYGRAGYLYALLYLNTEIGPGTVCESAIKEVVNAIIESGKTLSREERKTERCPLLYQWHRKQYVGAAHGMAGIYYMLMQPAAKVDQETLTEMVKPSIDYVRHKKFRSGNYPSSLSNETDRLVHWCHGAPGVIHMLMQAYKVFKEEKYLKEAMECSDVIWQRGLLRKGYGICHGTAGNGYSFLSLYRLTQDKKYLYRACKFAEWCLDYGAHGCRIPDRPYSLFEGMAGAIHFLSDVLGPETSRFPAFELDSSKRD
Chain of UniProt Q9NSE4 (Q9NSE4 whole entry, looked up): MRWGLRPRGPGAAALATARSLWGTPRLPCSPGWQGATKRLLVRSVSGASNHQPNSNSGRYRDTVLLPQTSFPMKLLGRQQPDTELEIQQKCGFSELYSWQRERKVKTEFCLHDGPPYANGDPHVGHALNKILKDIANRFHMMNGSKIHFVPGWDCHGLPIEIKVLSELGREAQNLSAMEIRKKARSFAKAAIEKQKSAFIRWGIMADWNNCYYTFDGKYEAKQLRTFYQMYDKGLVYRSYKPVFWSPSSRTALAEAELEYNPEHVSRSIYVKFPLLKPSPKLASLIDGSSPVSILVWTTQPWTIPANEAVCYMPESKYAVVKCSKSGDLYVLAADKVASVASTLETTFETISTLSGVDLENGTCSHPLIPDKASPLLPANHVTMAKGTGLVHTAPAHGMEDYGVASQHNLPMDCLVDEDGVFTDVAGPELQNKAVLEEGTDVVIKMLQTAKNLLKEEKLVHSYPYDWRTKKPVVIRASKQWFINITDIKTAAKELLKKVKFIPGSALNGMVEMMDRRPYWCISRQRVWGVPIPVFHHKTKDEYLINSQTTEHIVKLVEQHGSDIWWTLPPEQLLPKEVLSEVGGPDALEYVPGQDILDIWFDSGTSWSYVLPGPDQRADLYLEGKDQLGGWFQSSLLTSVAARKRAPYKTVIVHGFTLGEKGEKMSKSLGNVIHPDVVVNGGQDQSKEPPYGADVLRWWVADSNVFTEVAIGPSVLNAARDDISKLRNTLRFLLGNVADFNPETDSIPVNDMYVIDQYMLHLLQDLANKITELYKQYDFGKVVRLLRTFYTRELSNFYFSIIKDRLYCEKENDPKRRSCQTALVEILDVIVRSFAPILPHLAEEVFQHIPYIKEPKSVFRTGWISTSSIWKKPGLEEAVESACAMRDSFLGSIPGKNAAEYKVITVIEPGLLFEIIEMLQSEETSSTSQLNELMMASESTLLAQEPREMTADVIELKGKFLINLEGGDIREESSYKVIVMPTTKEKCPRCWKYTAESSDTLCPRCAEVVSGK
Chain of UniProt O60711 (O60711 whole entry, looked up): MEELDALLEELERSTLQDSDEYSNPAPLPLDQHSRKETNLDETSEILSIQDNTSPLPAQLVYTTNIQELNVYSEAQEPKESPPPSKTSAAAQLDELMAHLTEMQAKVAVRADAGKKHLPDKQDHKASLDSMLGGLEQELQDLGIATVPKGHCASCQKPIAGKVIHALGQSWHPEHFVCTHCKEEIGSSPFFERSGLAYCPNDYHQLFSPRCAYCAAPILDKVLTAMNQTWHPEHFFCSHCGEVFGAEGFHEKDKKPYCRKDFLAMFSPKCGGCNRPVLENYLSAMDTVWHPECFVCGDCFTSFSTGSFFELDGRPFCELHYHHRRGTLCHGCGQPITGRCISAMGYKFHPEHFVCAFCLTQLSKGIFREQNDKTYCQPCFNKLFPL

Target	probe-labelled cysteine peptide fold change (10 µM)	probe-labelled cysteine peptide fold change (50 µM)
IRF3_Q14653_267_HVLSCLGGGLALWR (UniProt Q14653)	-0.17	0.346
IVD_P26440_136_ASGAVGLSYGAHSNLCINQLVR (UniProt P26440)	0.0597	-0.151
IGF2R_P11717_149_TLGTPEFVTATECVHYFEWR (UniProt P11717)	-0.0703	-0.305
LGALS1_P09382_17_ACGLVASNLNLKPGECLR (UniProt P09382)	-0.0469	-0.0291
KNTC1_P50748_911_IIDLIDREQGEDCLLLLK (UniProt P50748)	0.282	0.137
KDM3A_Q9Y4C1_814_PACPASTSPLNWLADLTSGNVNK (UniProt Q9Y4C1)	0.0136	-0.377
KIF22_Q14807_201_VLDLLDPASGDLVIREDCR (UniProt Q14807)	-0.154	-0.158
LGALS1_P09382_3_ACGLVASNLNLKPGECLR (UniProt P09382)	-0.0986	-0.246
ITSN2_Q9NZM3_1429_ENSDRLEWIQAHVQCEGLAEQLIFNSLTNCLGPR (UniProt Q9NZM3)	-0.507	-0.633
KPNA1_P52294_424_YLVELGCIK (UniProt P52294)	0.213	0.184
IGF2R_P11717_1783_TSECDFVFEWETPVVCPDEVR (UniProt P11717)	-0.144	-0.672
IARS2_Q9NSE4_819_SCQTALVEILDVIVR (UniProt Q9NSE4)	0.153	-0.107
LANCL2_Q9NS86_367_GYGICHGTAGNGYSFLSLYR (UniProt Q9NS86)	0.0845	-0.0445
KLHL26_Q53HC5_383_SGEGAVDACYR (UniProt Q53HC5)	0.33	0.211
ITGB2_P05107_481_NCECQTQGR (UniProt P05107)	-0.17	-0.216
INTS6L_Q5JSJ4_745_NCSLSVDDQK (UniProt Q5JSJ4)	0.156	-0.0158
LPXN_O60711_155_GHCASCQK (UniProt O60711)	0.00581	0.145
LIMS3_P0CW19-2_121+132_KYCEHDFQMLFAPCCHQCGEFIIGR<|>LIMS1_P48059_59+70_KYCEHDFQMLFAPCCHQCGEFIIGR (UniProt P48059+P0CW19)	-0.18	-0.291
IKBKB_O14920_524_EMEQAVELCGR (UniProt O14920)	0.182	0.0969
INPP5F_Q9Y2H2_725_DTLQCIAEMLQITK (UniProt Q9Y2H2)	0.173	0.242
LIG3_P49916_499_KCPNGMFSEIKYDGER (UniProt P49916)	0.24	0.59
LIMS1_P48059_193+196_MGVPICGACR (UniProt P48059)	-0.089	-0.114
LRRC8C_Q8TDW0_599_MTNLTELELVHCDLER (UniProt Q8TDW0)	0.076	0.0824
ITGB2_P05107_386_VTYDSFCSNGVTHR (UniProt P05107)	0.0533	-0.0395
KIF3A_Q9Y496_230_SHAIFTITIECSEK (UniProt Q9Y496)	0.112	-0.0259
KIAA1958_Q8N8K9_246_PKPQTHAGPSCVGSAK (UniProt Q8N8K9)	-0.0886	-0.293
